NPR1 antag – human Npr1 receptor antagonism; P16066; 76,000 tested, 1.6% active; HEK293 hNpr1 GloSensor cGMP, ANP-stimulated luminescence; Potency, µM (highest dose often 46.3 µM), usual class: inhibitors; calls by dose curve; further: nearly all actives have a fitted effect of over 60% in size
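HEK293 cells stably expressing human Npr1 and cGMP GloSensor pGS-40F, loaded 2 h with 2% GloSensor reagent, given compound 30 min at room temperature. Luminescence read before and 20 min after 0.1 nM hNppA.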
3T3 cytotox – kills NIH 3T3 cells; NIH 3T3 viability, CellTiter-Glo ATP luminescence, 48-72 h; 94,000 tested, 4.3% active; Potency, µM (top dose mostly 96.7 µM), actives largely listed as inhibitors; further: nearly all actives have a fitted effect of over 55% in size
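NIH 3T3 cells at 400 cells/well received 23 nL of compound by pintool and were incubated 48 or 72 h at 37 °C. Viability was read as ATP-coupled CellTiter-Glo luminescence.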
Luciferase inh – inhibitors of firefly (Photinus pyralis) luciferase | P08659 | purified P. pyralis luciferase, luminescence, biochemical | Potency, µM (titrated, usually from 115 µM), actives largely listed as inhibitors | 76,000 tested, 2.5% active; further: nearly all actives have a fitted effect of over 65% in size
Target sequence (P08659 whole entry, looked up): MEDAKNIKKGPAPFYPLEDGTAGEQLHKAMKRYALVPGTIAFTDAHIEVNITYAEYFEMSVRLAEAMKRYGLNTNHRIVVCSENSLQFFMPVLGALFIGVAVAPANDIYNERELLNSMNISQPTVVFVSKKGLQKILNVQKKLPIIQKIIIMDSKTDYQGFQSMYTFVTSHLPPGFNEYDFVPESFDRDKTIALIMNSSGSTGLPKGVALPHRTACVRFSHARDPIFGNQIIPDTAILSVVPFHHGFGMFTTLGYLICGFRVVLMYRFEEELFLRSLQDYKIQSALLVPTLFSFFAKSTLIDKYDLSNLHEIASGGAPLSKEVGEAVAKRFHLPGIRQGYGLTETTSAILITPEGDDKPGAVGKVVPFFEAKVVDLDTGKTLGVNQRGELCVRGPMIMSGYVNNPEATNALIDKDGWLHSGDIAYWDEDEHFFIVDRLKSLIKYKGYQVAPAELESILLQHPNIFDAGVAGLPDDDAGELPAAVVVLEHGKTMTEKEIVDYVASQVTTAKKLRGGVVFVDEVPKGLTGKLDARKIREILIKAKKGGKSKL
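Purified P. pyralis luciferase (10nM final) in 50mM Tris acetate pH 7.5, 10mM Mg acetate, 0.01% Tween-20, 0.05% BSA with 10uM D-luciferin and 10uM ATP. Compounds titrated qHTS. Luminescence imaged on CCD.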
HEK293 tox – HEK 293 cell cytotoxicity; HEK 293 viability, ATP luminescence (CellTiter-Glo), 48-72 h; AID 1345083; 94,000 tested, 6.6% active; Potency, µM (highest dose often 115 µM), most hits filed as inhibitors; further: nearly all actives have a fitted effect of over 60% in size
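Cells seeded first (HEK 293, 250 cells/well), then compound added by pintool. Incubation ran 48 or 72 hr at 37 degree Celsius. CellTiter-Glo was added and luminescence imaged after 10 min at room temperature.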
Each line names hits and unclear results; the compound was inactive in the other large screens. The list is not random: actives were taken first. Their share in the collection is about 11%. Unless noted, the call rests on the fitted dose curve; in most records, active means well fitted curve in the direction sought with a large enough effect; inconclusive means small, poorly fitted or top-dose-only effect, or another doubt; inactive means no such curve, though single readings can be large; an effect the other way counts as inactive or inconclusive.

CCC(CC)c1cc([C@H]2CN3CC[C@H]2C[C@@H]3CNC2CCN(C(C)=O)CC2)nc(-c2ccncc2)n1	3T3 cytotox inconclusive, HEK293 tox 79.4µM
CCC(CC)c1cc([C@H]2CN3CC[C@H]2C[C@@H]3CO)nc(-c2ccncc2)n1	3T3 cytotox 112µM, HEK293 tox 112µM
COc1cc2c(cc1OCc1ccccc1)N(C(=O)CC(C)C)CC21CCN(C)CC1	3T3 cytotox 50.1µM, HEK293 tox 100µM
COc1cc2c(cc1OCc1ccccc1)NC(=O)C21CCN(c2nc(C)cnc2C)CC1	3T3 cytotox inconclusive, HEK293 tox 35.5µM
COc1ccc2c(c1)C1(CCN(C(=O)c3ccccc3C)C1)C(=O)N2 (configuration not stated)	none
Cn1nc(-c2ccccc2)cc1[C@H]1CN2CC[C@H]1C[C@@H]2CNC(=O)c1cccs1	3T3 cytotox inconclusive, HEK293 tox inconclusive
COc1ccc(NC(=O)NC[C@H]2C[C@@H]3CCN2C[C@@H]3CN2CCN(c3ncccn3)CC2)cc1	none
CCOC(=O)[C@H]1CN(C(=O)c2ccc(Cl)cc2)[C@]2(C)C(=O)N(CCOC(C)=O)c3ccccc3[C@H]12	HEK293 tox inconclusive (no result: NPR1 antag, Luciferase inh)
COc1cc2c(cc1OCc1ccccc1)NC(=O)C21CCN(c2cnccn2)CC1	3T3 cytotox 79.4µM, HEK293 tox 63.1µM
COc1ccccc1-c1cc([C@H]2CN3CC[C@H]2C[C@@H]3COC(=O)Nc2ccc(C(C)C)cc2)nc(C)n1	3T3 cytotox inconclusive, Luciferase inh 17.8µM, HEK293 tox 5.01µM
Cc1nc(-c2ccccc2)cc([C@H]2CN3CC[C@H]2C[C@@H]3CNS(=O)(=O)Cc2ccccc2)n1	3T3 cytotox 79.4µM, HEK293 tox 79.4µM
COc1cc2c(cc1OCC1CC1)NC(=O)C21CCN(C(=O)c2ccccc2)CC1	3T3 cytotox inconclusive, HEK293 tox inconclusive
Cc1nc(-c2ccccc2)cc([C@H]2CN3CC[C@H]2C[C@@H]3CNC(=O)c2cccs2)n1	3T3 cytotox inconclusive, HEK293 tox 70.8µM
CCC(CC)c1cc([C@H]2CN3CC[C@H]2C[C@@H]3CNC(=O)c2ccc(N(C)C)cc2)nc(-c2ccncc2)n1	3T3 cytotox inconclusive, HEK293 tox 20µM
COc1cc2c(cc1OCc1ccccc1)N(C(=O)CC1CC1)CC21CCN(C)CC1	3T3 cytotox 79.4µM, HEK293 tox 112µM
COc1ccccc1CC(=O)N1CC2(CCN(C)CC2)c2cc(OC)c(OCc3ccccc3)cc21	3T3 cytotox 31.6µM, HEK293 tox inconclusive
O=C(Cc1ccc(F)cc1Cl)N1C[C@H]2CC[C@@H]1CN(Cc1cccnc1)C2	NPR1 antag inconclusive, HEK293 tox 35.5µM
COc1cc2c(cc1OCc1ccccc1)N(C(=O)[C@@H]1CCCO1)CC21CCN(C)CC1	3T3 cytotox inconclusive
O=C(N1CCCC1)N1C2CCC1CN(Cc1cccnc1)C2	none (no result: NPR1 antag, Luciferase inh)
COc1cc2c(cc1OCc1ccccc1)N(C(=O)c1cccc3[nH]ccc13)CC21CCN(C)CC1	3T3 cytotox 20µM, HEK293 tox inconclusive
CCC(CC)c1cc([C@H]2CN3CC[C@H]2C[C@@H]3CNC(=O)c2ccco2)nc(-c2ccncc2)n1	none
COc1cc2c(cc1OCc1ccccc1)N([S+](=O)([O-])c1cn(C)cn1)CC21CCN(C)CC1	3T3 cytotox inconclusive, HEK293 tox inconclusive
COc1cc2c(cc1OCc1ccccc1)N(C(=O)c1cc3ccccc3[nH]1)CC21CCN(C)CC1	3T3 cytotox 22.4µM, HEK293 tox 20µM
CCC(CC)c1cc([C@H]2CN3CC[C@H]2C[C@@H]3CNC(=O)c2cccs2)nc(-c2ccncc2)n1	NPR1 antag inconclusive, 3T3 cytotox 22.4µM, HEK293 tox inconclusive
CCOC(=O)[C@@H]1[C@H]2c3ccccc3N(CCOC)C(=O)[C@H]2N(C(=O)OCC)[C@@H]1c1ccccc1	HEK293 tox inconclusive (no result: NPR1 antag, Luciferase inh)
CCC(CC)c1cc([C@H]2CN3CC[C@H]2C[C@@H]3COC(=O)Nc2ccccc2)nc(-c2ccncc2)n1	none
CCC(CC)c1cc([C@H]2CN3CC[C@H]2C[C@@H]3CNC(=O)Nc2cccc(C#N)c2)nc(-c2ccncc2)n1	3T3 cytotox 79.4µM, HEK293 tox inconclusive
COc1cc2c(cc1OC1CCCC1)NC(=O)C21CCN(Cc2ccccc2)CC1	3T3 cytotox 89.1µM, HEK293 tox inconclusive
CN(C)C(=O)[C@H]1CN2CCC1C[C@@H]2Cn1cc(-c2cccc(O)c2)nn1 (some centres not stated)	none
CCC(CC)c1cc([C@H]2CN3CC[C@H]2C[C@@H]3CNC(=O)Cc2cccs2)nc(-c2ccncc2)n1	NPR1 antag inconclusive, 3T3 cytotox 28.2µM, HEK293 tox 39.8µM
CCC(CC)c1cc([C@H]2CN3CC[C@H]2C[C@@H]3CNC(=O)c2ccc(C)cc2)nc(-c2ccncc2)n1	3T3 cytotox inconclusive, HEK293 tox 44.7µM
O=C1CC2CCN(CC3CCNC3)CC2CCN1 (configuration not stated)	none (no result: NPR1 antag, Luciferase inh)
COc1ccc2c(c1)C1(CCN(S(=O)(=O)c3cccc(F)c3)C1)C(=O)N2C (configuration not stated)	HEK293 tox 44.7µM
COc1cc2c(cc1OCC1CCCC1)N([S+](=O)([O-])c1cccc(C(F)(F)F)c1)CC21CCN(CC(=O)O)CC1	3T3 cytotox 39.8µM, HEK293 tox 44.7µM
COc1cc2c(cc1OCc1ccccc1)N(C(=O)c1c[nH]c3ccccc13)CC21CCN(C)CC1	3T3 cytotox 20µM, HEK293 tox 22.4µM
COCC(=O)NC[C@H]1C[C@@H]2CCN1C[C@@H]2c1cc(-c2ccccc2)nc(C)n1	3T3 cytotox inconclusive
COc1cc2c(cc1OCc1ccccc1)N([S+](=O)([O-])c1cccc3cccnc13)CC21CCN(C)CC1	3T3 cytotox 17.8µM, HEK293 tox 25.1µM
COc1cc2c(cc1OCc1ccc(Cl)cc1)N(Cc1ccccc1)CC21CCN(C(C)=O)CC1	3T3 cytotox inconclusive, HEK293 tox inconclusive
O=c1ccc(-c2ccccc2F)c2n1C[C@H]1C[C@@H]2CN(S(=O)(=O)c2ccccc2)C1	none
C=C[C@H]1CN2CC[C@H]1C[C@@H]2CNC(=O)c1ccc(N(C)C)cc1	HEK293 tox inconclusive
CN1CCN2C(=O)N(c3ccccc3)C[C@H]2C1	none
CCCNC1CNC1	none (no result: NPR1 antag, Luciferase inh)
CC(C)(C)c1cn(C[C@H]2CC3CCN2C[C@@H]3C(=O)Nc2nccs2)nn1 (some centres not stated)	HEK293 tox inconclusive
O=C1Nc2ccccc2C12CCN(CC1CCCCC1)CC2	HEK293 tox inconclusive (no result: NPR1 antag, Luciferase inh)
COc1cc2c(cc1OC1CCCC1)NC(=O)C21CCN(C(=O)Cc2ccccc2)CC1	NPR1 antag inconclusive, 3T3 cytotox 89.1µM, HEK293 tox 79.4µM
Cc1nc(-c2cccs2)cc([C@H]2CN3CC[C@H]2C[C@@H]3COC(=O)Nc2ccc(C(C)C)cc2)n1	NPR1 antag inconclusive, 3T3 cytotox 8.91µM, Luciferase inh inconclusive, HEK293 tox 5.62µM
COc1cc2c(cc1OCC1CCCC1)N([S+](=O)([O-])c1ccc(Oc3ccccc3)cc1)CC21CCN(CC(=O)O)CC1	3T3 cytotox inconclusive, HEK293 tox inconclusive
